According to PubChem BioAssay (Tox21):
Where “and” joins values, the source holds several entries; their conditions need not be identical. Identical values can stand only once. Results filed as inconclusive are left out. Calls of active or inactive are those of the source. Calls follow the shape of the dose curve; as a rule, active = well fitted inhibition curve with a large enough effect in the repeat runs; inconclusive = weak or mixed curves; inactive = no such curve, though single readings can be large or run the other way.

Biological target: Cytochrome P450 2C19 (Homo sapiens) (UniProt P33261)
Assay: Cytochrome P450 Family 2 Subfamily C Member 19 (CYP2C19) small molecule antagonists: luciferase reporter qHTS assay (AID 1671197); also: nearly all actives have a fitted effect of over 65% in size
Conditions: P450-Glo CYP2C19 enzyme, luciferin luminescence, 1 h; series mostly up to 115 µM
Method in brief: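 Enzyme-substrate mix with proluciferin substrate (P450-Glo CYP2C19 system) preincubated with compounds 10 min at room temperature; NADPH regeneration solution added, 37C for 1 h; detection reagent stops reaction, luminescence read after 20 min. Ketoconazole positive control.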
Potency is read from the fitted curve at half-maximal effect.

Sequence of Cytochrome P450 2C19 (Homo sapiens) (P33261 whole entry, looked up): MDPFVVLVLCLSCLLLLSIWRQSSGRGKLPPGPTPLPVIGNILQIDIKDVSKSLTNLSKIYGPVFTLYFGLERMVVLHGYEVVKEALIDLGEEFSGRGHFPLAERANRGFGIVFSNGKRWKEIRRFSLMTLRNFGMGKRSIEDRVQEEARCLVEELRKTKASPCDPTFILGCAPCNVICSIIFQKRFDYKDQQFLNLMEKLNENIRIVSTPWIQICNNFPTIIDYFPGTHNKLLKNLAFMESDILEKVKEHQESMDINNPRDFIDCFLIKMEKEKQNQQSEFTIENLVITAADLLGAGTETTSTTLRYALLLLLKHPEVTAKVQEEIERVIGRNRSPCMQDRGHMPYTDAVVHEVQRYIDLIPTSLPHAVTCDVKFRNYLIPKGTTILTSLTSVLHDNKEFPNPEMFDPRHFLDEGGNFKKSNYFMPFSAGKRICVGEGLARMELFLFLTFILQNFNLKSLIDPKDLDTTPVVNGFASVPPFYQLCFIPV

SMILES	Potency
CC(C)(C)C(O)/C(=C\c1ccc(Cl)cc1Cl)n1cncn1 (configuration not stated)	0.0342 µM (active)
Cc1ccc(OP(=O)(Oc2ccccc2)Oc2ccccc2)cc1	3.22 µM (active)
CN(CCCC(=O)c1cccnc1)N=O	inactive
O=C(CCCN1CCC2(CC1)C(=O)NCN2c1ccccc1)c1ccc(F)cc1	inactive
COc1cccc(C(=O)CCN[C@@H](C)[C@H](O)c2ccccc2)c1	21.9 µM (active)
O=C1NCN(c2ccccc2)C12CCN(CC1COc3ccccc3O1)CC2 (configuration not stated)	4.36 µM (active)
C[C@H]1O[C@@H](O[C@H]2[C@@H](O)C[C@H](O[C@H]3[C@@H](O)C[C@H](O[C@H]4CC[C@@]5(C)[C@H](CC[C@@H]6[C@@H]5CC[C@]5(C)[C@@H](C7=CC(=O)OC7)CC[C@]65O)C4)O[C@@H]3C)O[C@@H]2C)C[C@H](O)[C@@H]1O	inactive
O=C(CCl)C(Cl)Cl	56.9 µM (active)
CCOP(=S)(OCC)SCS(=O)(=O)C(C)(C)C	1.78 µM (active)
CCOc1cc(C(C)(C)C)ccc1C1COC(c2c(F)cccc2F)=N1 (configuration not stated)	3.42 µM (active)
ClC1=C(Cl)C2(Cl)C3C(Cl)C=CC3C1(Cl)C2(Cl)Cl (configuration not stated)	8.98 µM (active) and 20 µM (active)
CCN(CC)c1c([N+](=O)[O-])cc(C(F)(F)F)c(N)c1[N+](=O)[O-]	20 µM (active)
CC(C)N1C(=O)N(c2ccccc2)CSC1=NC(C)(C)C	7.1 µM (active)
FC(F)(F)c1cccc(C2=CCN(CCc3ccc4ccccc4c3)CC2)c1	inactive
CN(C)CCc1c[nH]c2ccc(O)cc12	inactive
C[C@H]1CC[C@@H]2[C@@H](C)[C@H]3[C@H](C[C@H]4[C@@H]5CC=C6CC(O[C@@H]7O[C@H](CO)[C@H](O)[C@H](O[C@@H]8O[C@H](CO)[C@@H](O)[C@H](O)[C@H]8O)[C@H]7O[C@H]7O[C@@H](C)[C@H](O)[C@@H](O)[C@H]7O)CC[C@]6(C)[C@H]5CC[C@]34C)N2C1 (some centres not stated)	inactive
C=CC(=O)N(C)C	inactive
C=CCOC(N)=O	inactive
O=C1c2ccccc2C(=O)C1C(=O)C(c1ccccc1)c1ccc(Cl)cc1 (configuration not stated)	17.8 µM (active)
COCC(=O)N(c1c(C)cccc1C)[C@H](C)C(=O)OC	79.6 µM (active)
CCC(C)c1cc(C(C)(C)C)cc(-n2nc3ccccc3n2)c1O (configuration not stated)	inactive
Cc1cc(C(C)(C)c2cc(C)c(O)c(C)c2)cc(C)c1O	1.22 µM (active)
Oc1cc(Cl)c(Cl)c(Cl)c1	inactive

Biological target: Cytochrome P450 2C9 (Homo sapiens) (UniProt P11712)
Assay: Cytochrome P450 Family 2 Subfamily C Member 9 (CYP2C9) small molecule antagonists: luciferase reporter qHTS assay (AID 1671198); also: nearly all actives have a fitted effect of over 50% in size
Conditions: P450-Glo CYP2C9 enzyme assay, luciferin luminescence; series mostly up to 115 µM
Method in brief: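 P450-Glo proluciferin substrate with CYP2C9 enzyme; 10 min RT preincubation, then NADPH regeneration 1 h at 37C; luciferin detection reagent 20 min RT, luminescence in relative luminescence units.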

Sequence of Cytochrome P450 2C9 (Homo sapiens) (P11712 whole entry, looked up): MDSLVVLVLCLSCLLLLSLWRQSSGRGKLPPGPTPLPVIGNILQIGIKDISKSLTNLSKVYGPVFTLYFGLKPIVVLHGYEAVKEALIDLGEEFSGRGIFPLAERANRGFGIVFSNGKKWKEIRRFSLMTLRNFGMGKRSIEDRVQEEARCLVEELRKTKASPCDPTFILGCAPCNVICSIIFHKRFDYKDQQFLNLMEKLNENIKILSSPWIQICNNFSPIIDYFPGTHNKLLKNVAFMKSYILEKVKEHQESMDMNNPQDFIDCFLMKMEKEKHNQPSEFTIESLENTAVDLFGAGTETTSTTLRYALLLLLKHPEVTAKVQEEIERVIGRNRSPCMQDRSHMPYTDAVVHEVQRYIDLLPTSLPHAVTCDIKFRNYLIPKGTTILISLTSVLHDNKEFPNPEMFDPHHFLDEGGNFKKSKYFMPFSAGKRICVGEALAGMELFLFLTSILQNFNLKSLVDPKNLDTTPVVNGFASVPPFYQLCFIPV

SMILES	Potency
CC(C)(C)C(O)/C(=C\c1ccc(Cl)cc1Cl)n1cncn1 (configuration not stated)	4.83 µM (active)
Cc1ccc(OP(=O)(Oc2ccccc2)Oc2ccccc2)cc1	6.42 µM (active)
CN(CCCC(=O)c1cccnc1)N=O	inactive
O=C(CCCN1CCC2(CC1)C(=O)NCN2c1ccccc1)c1ccc(F)cc1	inactive
COc1cccc(C(=O)CCN[C@@H](C)[C@H](O)c2ccccc2)c1	27.5 µM (active)
O=C1NCN(c2ccccc2)C12CCN(CC1COc3ccccc3O1)CC2 (configuration not stated)	8.71 µM (active)
O=c1ssc(Cl)c1Cl	39.9 µM (active)
COc1cc(N)c(Cl)cc1C(=O)NC1CN2CCC1CC2 (configuration not stated)	inactive
C[C@H]1O[C@@H](O[C@H]2[C@@H](O)C[C@H](O[C@H]3[C@@H](O)C[C@H](O[C@H]4CC[C@@]5(C)[C@H](CC[C@@H]6[C@@H]5CC[C@]5(C)[C@@H](C7=CC(=O)OC7)CC[C@]65O)C4)O[C@@H]3C)O[C@@H]2C)C[C@H](O)[C@@H]1O	inactive
O=C(CCl)C(Cl)Cl	40.3 µM (active)
CCOP(=S)(OCC)SCS(=O)(=O)C(C)(C)C	5.64 µM (active)
CCOc1cc(C(C)(C)C)ccc1C1COC(c2c(F)cccc2F)=N1 (configuration not stated)	12.2 µM (active)
ClC1=C(Cl)C2(Cl)C3C(Cl)C=CC3C1(Cl)C2(Cl)Cl (configuration not stated)	35.6 µM (active)
CC(C)N1C(=O)N(c2ccccc2)CSC1=NC(C)(C)C	6.33 µM (active)
FC(F)(F)c1cccc(C2=CCN(CCc3ccc4ccccc4c3)CC2)c1	inactive
CN(C)CCc1c[nH]c2ccc(O)cc12	24.6 µM (active)
C[C@H]1CC[C@@H]2[C@@H](C)[C@H]3[C@H](C[C@H]4[C@@H]5CC=C6CC(O[C@@H]7O[C@H](CO)[C@H](O)[C@H](O[C@@H]8O[C@H](CO)[C@@H](O)[C@H](O)[C@H]8O)[C@H]7O[C@H]7O[C@@H](C)[C@H](O)[C@@H](O)[C@H]7O)CC[C@]6(C)[C@H]5CC[C@]34C)N2C1 (some centres not stated)	inactive
C=CC(=O)N(C)C	inactive
C=CCOC(N)=O	inactive
O=C1c2ccccc2C(=O)C1C(=O)C(c1ccccc1)c1ccc(Cl)cc1 (configuration not stated)	0.0252 µM (active)
O=CC(Br)(Br)Br	14.1 µM (active)
COCC(=O)N(c1c(C)cccc1C)[C@H](C)C(=O)OC	inactive
Cc1cc(C(C)(C)c2cc(C)c(O)c(C)c2)cc(C)c1O	3.07 µM (active)
Oc1cc(Cl)c(Cl)c(Cl)c1	inactive
